In assay [1] the target is Lysosomal acid glucosylceramidase (Homo sapiens) (UniProt P04062). The assay can be described thus: Glucocerebrosidase-p2 (AID 348; in the data active = potency below about 10 µM; note: potency is the fitted concentration of half-maximal effect). The settings on record: purified GBA, blue fluorogenic substrate, 40 min. An outline of the steps:
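Normal human glucocerebrosidase (0.2 nM) with blue fluorogenic substrate (80 uM final) in citrate/phosphate pH 5.9 with 10mM sodium taurocholate, 0.01% tween-20; 40 min RT, NaOH/glycine stop; fluorescence Ex 365/Em 440; AC50 from a titration from 0.6 nM upwards.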

The target in assay [2] is Cytochrome P450 1A2 (Homo sapiens) (UniProt P05177). Description: p450-cyp1a2 (AID 410; calls by dose curve; note: potency is the fitted concentration of half-maximal effect). The settings on record: recombinant CYP1A2, luciferin-ME demethylation, luminescence; series mostly up to 57 µM. The procedure, abridged:
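O-Demethylation of luciferin 6' methyl ether by human CYP1A2 is monitored as luciferase luminescence. Substrate sits at Km (100uM); enzyme is 20nM. Values are scaled to 57 uM furafylline as maximal inhibition.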

Assay [3] in a line: Stat Signaling Pathway (AID 446; active = well fitted curve in either direction with a large enough effect, not every such curve was filed as active;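 note: ME-180 cervical cancer cells given 40 pM IL-6 alongside compound; SIE-controlled beta-lactamase reporter measured as 460/530 nm FRET emission ratio; % is set by controls: 0 for no effect and ±100 for the full control effect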). The conditions noted are these: ME-180 SIE beta-lactamase reporter, IL-6 stimulated, 5 h; at 7.69 µM (top of the series) unless noted. An outline of the steps: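 Compound effects on IL-6-induced STAT reporter activity were measured in ME-180 cells. After overnight culture, cells were co-treated with 40 pM IL-6 for 5 hrs before beta-lactamase substrate loading at room temperature.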

The target of assay [4] is Glucocorticoid receptor (Homo sapiens) (UniProt P04150). The assay can be described thus: GR-EFC Redistribution (AID 451; calls by dose curve; note: potency is the fitted concentration of half-maximal effect). The settings on record: CHO-K1 GR-EFC translocation, beta-gal luminescence, 2 h. An outline of the steps: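 CHO-K1 cells expressing nuclear EA and GR-ED fragments of b-gal; compounds titrated up to 46 uM final, 2 h at 37 C. GR nuclear translocation read as complemented b-gal luminescence after 1 h RT detection.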
Chain of Glucocorticoid receptor (Homo sapiens) (P04150 whole entry, looked up, the tested form may be a part): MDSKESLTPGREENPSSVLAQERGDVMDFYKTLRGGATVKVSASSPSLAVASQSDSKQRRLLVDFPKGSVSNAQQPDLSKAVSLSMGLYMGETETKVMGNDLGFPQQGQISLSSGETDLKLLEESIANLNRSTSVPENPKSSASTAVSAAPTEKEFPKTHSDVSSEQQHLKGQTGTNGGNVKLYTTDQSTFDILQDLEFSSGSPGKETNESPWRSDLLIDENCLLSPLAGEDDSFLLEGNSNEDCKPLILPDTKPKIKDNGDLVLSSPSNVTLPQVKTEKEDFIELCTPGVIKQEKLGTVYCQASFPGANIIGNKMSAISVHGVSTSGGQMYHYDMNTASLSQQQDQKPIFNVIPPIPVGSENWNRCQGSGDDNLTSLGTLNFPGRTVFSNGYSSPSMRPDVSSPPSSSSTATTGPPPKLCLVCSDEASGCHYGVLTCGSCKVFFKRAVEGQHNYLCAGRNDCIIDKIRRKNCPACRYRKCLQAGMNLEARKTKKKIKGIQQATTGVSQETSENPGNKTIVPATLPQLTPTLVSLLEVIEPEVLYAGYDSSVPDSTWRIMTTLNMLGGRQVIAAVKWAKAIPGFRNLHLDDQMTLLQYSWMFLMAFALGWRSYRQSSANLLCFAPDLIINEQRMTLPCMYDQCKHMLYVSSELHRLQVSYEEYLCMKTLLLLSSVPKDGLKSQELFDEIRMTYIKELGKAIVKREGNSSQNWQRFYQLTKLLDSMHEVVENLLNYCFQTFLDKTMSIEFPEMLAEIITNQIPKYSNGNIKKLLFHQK

The target of assay [5] is Mitogen-activated protein kinase 10 (Mus musculus) (UniProt Q61831). The assay can be described thus: JNK3 AlphaScreen Assay (AID 530; active = well fitted curve in either direction with a large enough effect, not every such curve was filed as active;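 note: kinase came from lysate of stimulated human HepG2 cells; signal reports phosphorylation of biotinylated GST-cJun 1-79 at Ser73 with 10 µM ATP; % is set by controls: 0 for no effect and ±100 for the full control effect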). The settings on record: JNK3 lysate, c-Jun phosphorylation; series mostly up to 57.1 µM. An outline of the steps:
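Activity was read by AlphaScreen after JNK3-containing HepG2 lysate (cytokine pre-activated) phosphorylated biotinylated GST-cJun with 10 uM ATP at room temperature. Phospho-Ser73 cJun antibody with Protein-A acceptor beads provided detection.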

The target in assay [6] is 3',5'-cyclic-AMP phosphodiesterase 4B (Homo sapiens) (UniProt Q07343). Description: qHTS Assay for Inhibitors of PDE-IV (AID 607; active = well fitted activation curve with a large enough effect in the main read-out, with a control signal flat, not every such curve was filed as active; note: % of control where 0% means no effect). The conditions noted are these: HEK293 ACTOne CNG channel cells, membrane potential fluorescence; series mostly up to 22.9 µM. An outline of the steps: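 ACTOne HEK293 cells carry a modified cAMP-gated CNG channel and express endogenous PDE4; plated 1000 cells/well, compounds up to 22.9 uM final. Membrane-potential dye fluorescence (ex 535/em 590) was read; parental cells received 10 uM forskolin + 100 uM RO 20-1724.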
Chain of 3',5'-cyclic-AMP phosphodiesterase 4B (Homo sapiens) (Q07343 whole entry, looked up): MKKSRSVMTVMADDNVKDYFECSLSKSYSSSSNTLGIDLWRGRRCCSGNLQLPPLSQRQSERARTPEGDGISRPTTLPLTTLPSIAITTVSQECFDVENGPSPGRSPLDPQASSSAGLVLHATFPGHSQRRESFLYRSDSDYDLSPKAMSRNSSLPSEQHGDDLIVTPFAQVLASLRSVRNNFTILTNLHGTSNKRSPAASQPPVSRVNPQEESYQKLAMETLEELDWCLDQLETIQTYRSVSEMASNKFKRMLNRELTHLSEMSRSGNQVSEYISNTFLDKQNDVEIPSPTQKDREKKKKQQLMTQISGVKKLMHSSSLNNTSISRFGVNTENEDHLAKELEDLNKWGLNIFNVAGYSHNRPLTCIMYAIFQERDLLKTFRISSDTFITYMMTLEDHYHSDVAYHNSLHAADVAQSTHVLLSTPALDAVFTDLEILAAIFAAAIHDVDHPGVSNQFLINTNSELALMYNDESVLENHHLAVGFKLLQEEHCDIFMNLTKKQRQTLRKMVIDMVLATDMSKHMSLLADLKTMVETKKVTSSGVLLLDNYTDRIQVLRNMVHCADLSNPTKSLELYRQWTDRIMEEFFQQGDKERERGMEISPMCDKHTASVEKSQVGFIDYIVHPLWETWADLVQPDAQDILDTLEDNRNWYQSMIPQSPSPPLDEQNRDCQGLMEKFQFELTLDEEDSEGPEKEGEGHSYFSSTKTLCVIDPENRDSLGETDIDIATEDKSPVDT

In assay [7] the target is Cytochrome P450 3A4 (Homo sapiens) (UniProt P08684). Description: qHTS Assay for Activators of Cytochrome P450 3A4 (AID 885). Note: nearly all actives have a fitted effect of over 65% in size. Note: potency is the fitted concentration of half-maximal effect. The conditions noted are these: recombinant CYP3A4, Luciferin-PPXE luminescence, 60 min; series mostly up to 57.1 µM. The procedure, abridged: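 CYP3A4 activity: Luciferin-PPXE O-dealkylation, 25uM substrate, 200mM KPO4, RT throughout. Read-out is luciferase luminescence; higher values reflect activation.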
Chain of Cytochrome P450 3A4 (Homo sapiens) (P08684 whole entry, looked up): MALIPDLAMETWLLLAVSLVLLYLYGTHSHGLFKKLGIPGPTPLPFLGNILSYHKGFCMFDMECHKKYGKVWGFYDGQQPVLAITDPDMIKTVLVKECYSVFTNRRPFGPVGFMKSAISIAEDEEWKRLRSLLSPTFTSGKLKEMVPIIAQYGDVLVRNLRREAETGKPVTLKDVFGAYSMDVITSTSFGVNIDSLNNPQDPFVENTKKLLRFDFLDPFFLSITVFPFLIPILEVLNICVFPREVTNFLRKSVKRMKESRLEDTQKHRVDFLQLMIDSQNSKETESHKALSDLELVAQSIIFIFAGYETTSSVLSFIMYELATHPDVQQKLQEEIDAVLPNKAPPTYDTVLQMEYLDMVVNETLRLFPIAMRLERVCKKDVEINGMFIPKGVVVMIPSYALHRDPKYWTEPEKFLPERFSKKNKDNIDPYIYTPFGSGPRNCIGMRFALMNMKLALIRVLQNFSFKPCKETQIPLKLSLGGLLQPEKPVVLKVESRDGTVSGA

Assay [8] has as its target Cytochrome P450 2C19 (Homo sapiens) (UniProt P33261). The assay can be described thus: qHTS Assay for Inhibitors and Substrates of Cytochrome P450 2C19 (AID 899). Note: potency is the fitted concentration of half-maximal effect; nearly all actives have a fitted effect of over 60% in size. The conditions noted are these: recombinant CYP2C19, luciferin-H EGE luminescence; series mostly up to 57.1 µM. An outline of the steps:
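Luminescent read-out of luciferin formed from Luciferin-H EGE (10uM, equal to KM). Enzyme 5nM in 50mM KPO4; compound added, 10 min at 37C, then NADPH regenerating system for 60 min at 37C. Full inhibition defined by 57uM ketoconazole.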

Assay [9] is described as follows: qHTS Assay for Lipid Storage Modulators (AID 1519; calls by dose curve). The settings on record: Drosophila S3 cells, BODIPY lipid droplet/cell ratio, laser cytometry, cells loaded with oleic acid; for activity change, negative = inhibition: at 57.5 µM (top of the series). The procedure, abridged: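 Cells seeded at 5,000 per well were treated with compounds over a concentration series and loaded with oleic acid (400 uM, as added). Lipid droplet fluorescence (488 nm excitation, 500-530 nm channel) was read by laser-scanning cytometry and normalized to 20 uM Triacsin C.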

Assay [10] in a line: Primary qHTS for small molecule stabilizers of the endoplasmic reticulum resident proteome: Secreted ER Calcium Modulated Protein (SERCaMP) assay (AID 1508630). Note: % is set by controls: 0 for no effect and ±100 for the full control effect. The settings on record: SH-SY5Y GLuc-SERCaMP (Gaussia luciferase released on ER calcium loss) secretion, thapsigargin, luminescence; series mostly up to 38.4 µM. The procedure, abridged: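 The SH-SY5Y reporter protocol was run at 3 concentrations up to 38.3 uM (primary) or 11 concentrations (follow-up): 16 h compound, 100 nM thapsigargin for 4 h, then extracellular luciferase luminescence.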

A short description of assay [11]: NFAT Signaling Pathway (AID 444; active = well fitted curve in either direction with a large enough effect, not every such curve was filed as active;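 note: carbachol stimulus at about its EC50 of 1 µM final; % is set by controls: 0 for no effect and ±100 for the full control effect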). The conditions noted are these: Jurkat NFAT-bla M1, carbachol, beta-lactamase ratio, 5 h; at 7.69 µM (top of the series) unless noted. The procedure, abridged: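 Jurkat cells with NFAT-driven β-lactamase reporter and co-expressed M1 receptor, stimulated with carbachol (final 1 uM, ~EC50), compound titration, 5 h at 37 °C. CCF4 loaded 1 h at RT; 460/530 nm ratio gave %activity and AC50.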

Assay [12] has as its target Glucocorticoid receptor (Homo sapiens) (UniProt P04150). Description: GR-GFP Redistribution (AID 450;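 active = compounds whose dose series gives a full or clear partial fitted curve of increased nuclear translocation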; note: potency is the fitted concentration of half-maximal effect). The settings on record: U2OS GR-GFP nuclear translocation, laser cytometry, 2 h.
Assay [13] can be described thus: Confirmation and Secondary Assay for Modulators of Hemoglobin Beta Chain Splicing at IVS2 654 locus (AID 910).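 Note: HeLa cells stably carrying EGFP split by mutant beta-globin IVS2-654 intron; % of control where 0% means no effect.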 The settings on record: HeLa EGFP-654 splicing reporter, GFP fluorescence, 48 h; series mostly up to 38.3 µM. An outline of the steps:
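HeLa cells stably expressing EGFP interrupted by β-globin IVS2-654 intron, seeded overnight in Opti-MEM/2% FCS, then treated 2 days at 37 °C. Restored splicing read as total peak GFP intensity per well by laser scanning cytometry (488 nm excitation, 500–520 nm emission); 500 nM antisense PNA as control.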

Assay [14] in a line: Confirmation and Secondary Assay for Modulators of Hemoglobin Beta Chain Splicing at IVS2 705 locus (AID 930).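 Note: HeLa cells stably expressing the EGFP-705 splicing reporter; GFP fluorescence per well restored by corrected splicing of the IVS2-705 intron in EGFP; % of control where 0% means no effect.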 The settings on record: HeLa EGFP-705 splicing reporter, GFP fluorescence, 48 h; series mostly up to 38.3 µM. The procedure, abridged:
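Splice-correction reporter: EGFP cDNA split by beta-globin intron 2 bearing the 705 mutation, stably in HeLa. Compound incubation 2 days, 37C; fluorescent objects 5-250 µm summed per well.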

For assay [15], the target named is Ubiquitin carboxyl-terminal hydrolase 1 (Homo sapiens) (UniProt O94782). Description: Inhibitors of USP1/UAF1: Pilot qHTS (AID 504865).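 Note: rhodamine fluorescence freed from ubiquitin-rhodamine substrate followed over time; top concentration of the series differs between compounds; % is set by controls: 0 for no effect and ±100 for the full control effect; nearly all actives have a fitted effect of over 35% in size.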 The settings on record: purified USP1/UAF1, Ub-rhodamine cleavage fluorescence; series mostly up to 54.9 µM. An outline of the steps: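 Enzyme-free wells gave the negative control, while test wells held 1nM USP1/UAF1 preincubated with compound for 15 min at room temperature. Ub-Rho at 150nM final started the reaction, and fluorescence at 480/540 nm was recorded kinetically.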
Chain of Ubiquitin carboxyl-terminal hydrolase 1 (Homo sapiens) (O94782 whole entry, looked up): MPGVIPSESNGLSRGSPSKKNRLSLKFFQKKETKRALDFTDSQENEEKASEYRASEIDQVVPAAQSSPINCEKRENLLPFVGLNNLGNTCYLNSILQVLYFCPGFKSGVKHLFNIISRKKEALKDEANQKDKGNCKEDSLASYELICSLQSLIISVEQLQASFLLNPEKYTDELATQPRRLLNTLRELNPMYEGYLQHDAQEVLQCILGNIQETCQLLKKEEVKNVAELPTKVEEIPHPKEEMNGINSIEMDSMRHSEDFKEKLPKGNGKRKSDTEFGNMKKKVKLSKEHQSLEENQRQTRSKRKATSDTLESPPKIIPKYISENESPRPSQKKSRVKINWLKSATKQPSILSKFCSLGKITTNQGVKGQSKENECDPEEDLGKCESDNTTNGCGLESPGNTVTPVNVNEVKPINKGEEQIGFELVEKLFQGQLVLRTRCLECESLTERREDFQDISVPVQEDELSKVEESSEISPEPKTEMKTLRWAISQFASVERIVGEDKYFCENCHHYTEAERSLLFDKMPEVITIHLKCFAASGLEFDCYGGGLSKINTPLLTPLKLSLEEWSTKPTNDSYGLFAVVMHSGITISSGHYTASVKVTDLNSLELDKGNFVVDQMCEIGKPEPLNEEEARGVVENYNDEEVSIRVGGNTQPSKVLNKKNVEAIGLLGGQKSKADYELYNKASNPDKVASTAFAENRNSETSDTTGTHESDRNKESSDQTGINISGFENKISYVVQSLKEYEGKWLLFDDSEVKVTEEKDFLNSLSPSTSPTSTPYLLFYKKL

In assay [16] the target is Cytochrome P450 3A4 (Homo sapiens) (UniProt P08684). The assay can be described thus: qHTS Assay for Inhibitors and Substrates of Cytochrome P450 3A4 (AID 884). Note: nearly all actives have a fitted effect of over 50% in size. Note: potency is the fitted concentration of half-maximal effect. The conditions noted are these: recombinant CYP3A4, Luciferin-PPXE luminescence; series mostly up to 57.1 µM. An outline of the steps: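 Luminescent readout of luciferin produced by CYP3A4 (20 nM) dealkylation of Luciferin-PPXE, 25 uM (its KM). NADPH-driven reaction ran 60 min at RT after 10 min compound preincubation; data scaled to 57 uM ketoconazole as 100% inhibition.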

A short description of assay [17]: AP1 Signaling Pathway (AID 357; active = well fitted curve in either direction with a large enough effect, not every such curve was filed as active; note: % is set by controls: 0 for no effect and ±100 for the full control effect). The conditions noted are these: ME-180 (cervical carcinoma) AP-1-bla reporter, EGF-induced, beta-lactamase ratio, 5 h; at 7.69 µM (top of the series) unless noted. An outline of the steps: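 Read-out was the 460nm/530nm emission ratio (excitation 405nm) after CCF4 loading for 2.5 hours at room temperature. Cells carried an AP-1-driven beta-lactamase reporter, were stimulated with EC50 EGF plus compound for 5 hours, and AC50 values came from titrations.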

Where [18] appears, read: measured here: cell count channel max response.
Where [19] appears, read: measured here: lipid channel max response.

Results filed as inconclusive are left out. Activity calls are given as the source filed them. Unless noted, calls come from the whole dose curve; as a rule, active = well fitted curve in the direction sought with a large enough effect; inconclusive = small, poorly fitted or top-dose-only effect, or another doubt; inactive = no such curve, though single readings can be large; an effect the other way counts as inactive or inconclusive.

Chain of Cytochrome P450 1A2 (Homo sapiens) (P05177 whole entry, looked up): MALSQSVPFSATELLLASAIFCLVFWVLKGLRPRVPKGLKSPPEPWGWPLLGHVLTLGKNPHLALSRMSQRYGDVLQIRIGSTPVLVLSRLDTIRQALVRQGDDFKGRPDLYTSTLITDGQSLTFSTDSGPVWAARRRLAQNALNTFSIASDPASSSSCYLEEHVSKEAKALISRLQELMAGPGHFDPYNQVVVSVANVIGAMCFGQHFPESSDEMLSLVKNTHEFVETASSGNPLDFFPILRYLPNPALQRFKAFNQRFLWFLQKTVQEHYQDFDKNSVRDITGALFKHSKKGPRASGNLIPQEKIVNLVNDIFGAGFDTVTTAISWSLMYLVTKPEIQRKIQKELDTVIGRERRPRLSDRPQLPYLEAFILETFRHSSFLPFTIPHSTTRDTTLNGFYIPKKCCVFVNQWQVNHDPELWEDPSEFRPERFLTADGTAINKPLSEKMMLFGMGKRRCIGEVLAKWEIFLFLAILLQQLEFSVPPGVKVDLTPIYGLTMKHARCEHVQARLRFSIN
Chain of Lysosomal acid glucosylceramidase (Homo sapiens) (P04062 whole entry, looked up): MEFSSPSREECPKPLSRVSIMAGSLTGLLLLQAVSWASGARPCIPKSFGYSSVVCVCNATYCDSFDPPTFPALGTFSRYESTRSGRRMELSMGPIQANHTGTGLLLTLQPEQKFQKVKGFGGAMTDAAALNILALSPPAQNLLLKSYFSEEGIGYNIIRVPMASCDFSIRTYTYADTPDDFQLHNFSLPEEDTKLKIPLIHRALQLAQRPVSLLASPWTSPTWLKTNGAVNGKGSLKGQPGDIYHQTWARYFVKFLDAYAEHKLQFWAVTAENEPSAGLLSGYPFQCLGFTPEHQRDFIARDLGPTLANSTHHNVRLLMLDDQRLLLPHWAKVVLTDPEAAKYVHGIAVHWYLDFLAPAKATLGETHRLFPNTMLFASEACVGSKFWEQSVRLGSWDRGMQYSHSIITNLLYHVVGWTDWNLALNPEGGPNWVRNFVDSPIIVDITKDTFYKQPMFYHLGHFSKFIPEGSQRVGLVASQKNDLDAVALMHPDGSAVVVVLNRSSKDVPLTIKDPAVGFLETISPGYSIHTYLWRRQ
Chain of Cytochrome P450 2C19 (Homo sapiens) (P33261 whole entry, looked up): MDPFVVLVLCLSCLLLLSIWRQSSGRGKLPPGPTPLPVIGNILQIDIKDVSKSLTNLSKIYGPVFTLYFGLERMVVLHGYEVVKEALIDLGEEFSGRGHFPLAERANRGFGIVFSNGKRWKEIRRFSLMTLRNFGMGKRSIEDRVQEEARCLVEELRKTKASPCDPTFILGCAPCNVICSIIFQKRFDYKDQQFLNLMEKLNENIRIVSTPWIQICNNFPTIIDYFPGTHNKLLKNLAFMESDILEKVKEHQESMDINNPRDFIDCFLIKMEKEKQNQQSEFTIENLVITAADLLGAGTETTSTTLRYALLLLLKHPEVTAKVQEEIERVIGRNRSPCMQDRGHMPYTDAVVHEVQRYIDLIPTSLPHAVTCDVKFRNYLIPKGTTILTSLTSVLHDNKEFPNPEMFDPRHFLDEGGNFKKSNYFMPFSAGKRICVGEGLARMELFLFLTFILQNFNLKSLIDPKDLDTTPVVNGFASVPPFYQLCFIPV

`O=C(Oc1ccccc1)N1CCC[C@@]2(CCN(c3ccncc3)C2)C1`: the Potency was > 11.4 µM (inactive) in assay [1], 20 µM (active) in assay [2], > 46 µM (inactive) in assay [4] and 5.01 µM (active) in assay [8]. Moreover, the activity, negative = inhibition in assay [3] was -2.61% (inactive). Besides, the Potency result in [5], in assay [6] and in assay [7] was “inactive” in each case. In addition, the activity change, negative = inhibition in assay [9] is 4.19% (inactive). The figures for the max response in assay [9] (setting [18]) and in assay [9] (setting [19]) were 13.6% and 23.8%, respectively. Moreover, the outcome in [10] was inactive.

Take `CN(C)C(=O)c1ccc(-c2nc(NCc3ccccc3)c3ccccc3n2)cc1`: the Potency in assay [1] was > 11.4 µM (inactive); in assay [2], 15.8 µM (active); in assay [12], > 46 µM (inactive); in assay [4] it was > 46 µM (inactive). The activity change, negative = inhibition in assay [11] was 16% (inactive); in assay [9] it was 10.9% (inactive). Moreover, in [3], the activity, negative = inhibition is -21.7% (inactive). Further, the Potency result in assay [5], in assay [7], in assay [13] and in assay [15] was “inactive” in each case. For the same compound, the compound was classed as inactive in [14] and in assay [10]. For the same compound, the max response in assay [9] (setting [18]) is 6.91%; in [9] (setting [19]) it was 16.5%.

As for `CCNc1ncc2nc(-c3ccc(OC)cc3)c(=O)n(Cc3cccc(OC)c3)c2n1`, the Potency was > 11.4 µM (inactive) in assay [1], 15.8 µM (active) in assay [2], > 9.22 µM (inactive) in [12] and > 46 µM (inactive) in [4]. Further, the Potency result in assay [5] and in assay [7] was “inactive” each time. Further, the activity change, negative = inhibition in [9] is -12% (inactive). The max response in assay [9] (setting [18]) is -21.5%; in [9] (setting [19]), -29.7%. In [10], the outcome was inactive.

Turning to `O=C(c1csnn1)N1CCC2(CCCN(C(c3ccccc3)c3ccccc3)C2)CC1`, the Potency in assay [1] is > 11.4 µM (inactive); in [4], > 46 µM (inactive). Further, the activity change, negative = inhibition in [11] was 1.14% (inactive); in assay [9] it was -2.23% (inactive). Besides, the activity, negative = inhibition in assay [3] was 18.5% (inactive). In addition, the Potency result in [5] and in assay [6] was “inactive” in each case. For the same compound, the max response was -8.01% in assay [9] (setting [18]) and -8.95% in [9] (setting [19]). Moreover, in [10], the result was inactive.

Take `COC(=O)N1CCC2(CC1)CN(c1ccc(-c3ccccc3)cc1)C2`: the Potency is > 11.4 µM (inactive) in assay [1], 1.26 µM (active) in [2], > 46 µM (inactive) in assay [4] and 3.16 µM (active) in assay [7]. The activity change, negative = inhibition was 15.9% (inactive) in assay [11] and 5.19% (inactive) in assay [9]. In addition, the activity, negative = inhibition in assay [3] was -8.46% (inactive). The Potency result in [5], in assay [6] and in assay [16] was “inactive” each time. The max response was -7.69% in [9] (setting [18]) and 0.422% in assay [9] (setting [19]). Moreover, the result in assay [10] was inactive.

Regarding `c1cncc(CNc2nc(-c3ccc4c(c3)OCO4)nc3ccccc23)c1`, the Potency in assay [1] is > 11.4 µM (inactive); in assay [2], 0.1 µM (active); in [12], > 46 µM (inactive); in assay [4], > 46 µM (inactive); in [16] it was 0.316 µM (active). Further, the activity change, negative = inhibition in assay [11] was -3.4% (inactive); in assay [9] it was 6.87% (inactive). Besides, the activity, negative = inhibition in assay [3] was -7.26% (inactive). The Potency result in assay [5], in [7] and in [13] was “inactive” in each case. Moreover, the values for the max response in [9] (setting [18]) and in assay [9] (setting [19]) were 10.1% and 18%, respectively. In addition, the outcome in [10] was inactive.

Consider `CN1CCC2(CC1)CCN(C(=O)c1cccc(F)c1)CC2`, for which the Potency in assay [1] is > 11.4 µM (inactive); in assay [4] it was > 46 µM (inactive). Besides, the values for the activity change, negative = inhibition in assay [17] and in assay [9] were 2.25% (inactive) and -1.77% (inactive), respectively. For the same compound, the Potency result in assay [5] and in [6] was “inactive” throughout. Moreover, the results for the max response in assay [9] (setting [18]) and in assay [9] (setting [19]) were 3% and 2.59%, respectively. The result in assay [10] was inactive.

The record behind these values is PubChem BioAssay (NCATS).
